# PubChem BioAssay (Tox21)
# Unmarked numbers belong to inactive results. Records with an inconclusive call do not appear. Active and inactive are the calls of the source. Calls follow the shape of the dose curve; as a rule, active = well fitted curve in the direction sought with a large enough effect in the repeat runs; inconclusive = weak or mixed curves; inactive = no such curve, though single readings can be large; an effect the other way counts as inactive or inconclusive.
# Experiment: qHTS assay to identify small molecule HDAC inhibitors - cell viability counter screen (AID 1259365); also: nearly all actives have a fitted effect of over 50% in size
# Settings: HCT-116 viability, CellTiter-Glo ATP luminescence, 2 h; series mostly up to 92.4 µM; activity change, negative = cytotoxicity: at the top concentration
# Outline: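 Wild-type HCT-116 cells, 1,500/well, cultured overnight, then compound-treated 2 h at 37 C. Viability measured as ATP luminescence with CellTiter-Glo after 30 min at room temperature.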
# % is scaled to controls: 0 for no effect and ±100 for the full control effect.
row,Structure (SMILES),"activity change, negative = cytotoxicity"
1,CC(C(=O)O)c1ccc2c(c1)Cc1cccnc1O2 (stereo unspecified),1.92% [at 42.5 µM]
2,Oc1ccc(CCNCCCCCCNCCc2ccccc2)cc1O,-1.55% [at 42.5 µM]
3,CCN(CCCCOC(=O)c1ccc(OC)c(OC)c1)C(C)Cc1ccc(OC)cc1 (stereo unspecified),-3.21% [at 42.5 µM]
4,O=Cc1ccc(Cl)c([N+](=O)[O-])c1,4.16%
5,CC(C)CCCCCCCOC(=O)c1ccc(C(=O)OCCCCCCCC(C)C)c(C(=O)OCCCCCCCC(C)C)c1,0.581%
6,Cc1ccc(NC(=O)c2ccc(CN3CCN(C)CC3)cc2)cc1Nc1nccc(-c2cccnc2)n1,4.46% [at 42.5 µM]
7,Cc1nc(C)c(C)nc1C,1.7%
8,O=C(Cl)c1cc(Cl)cc(Cl)c1,1.86%
9,c1ccc(CCNc2nc(-c3ccccc3)cs2)cc1,-6.12% [at 42.5 µM]
10,O=C(N[C@@H](Cc1ccccc1)[C@@H](O)C(=O)N1C[C@@H](O)[C@@H](O)C1)c1cc2cc(Cl)ccc2[nH]1,-0.0405%
11,CC(C)(C)NCC(O)COc1ccc(NC(=O)NC2CCCCC2)cc1 (stereo unspecified),0.564% [at 42.5 µM]
12,CC(C)(Cc1c[nH]c2ccccc12)NCC(O)COc1ccccc1C#N (stereo unspecified),-4.04% [at 42.5 µM]
13,CCOC(=O)CC(O)(CC(=O)OCC)C(=O)OCC,-0.339%
14,CCCC(=O)OCCC(C)C,-2.32%
15,CC1=C(C)C(=O)C(CCCCC#CCCCC#CCO)=C(C)C1=O,-7.75% [at 42.5 µM]
16,C[C@H](CN1CCCC1)C(=O)c1ccc(C(F)(F)F)cc1,-0.0013% [at 42.5 µM]
17,C=CC(C)CCC=C(C)C (stereo unspecified),0.315%

row,Structure (SMILES),"activity change, negative = cytotoxicity"
1,O=C(c1ccc(Cl)cc1)c1ccc(Cl)cc1,0.278%
2,CCC(=O)O[C@]1(C(=O)COC)[C@@H](C)C[C@H]2[C@@H]3CCC4=CC(=O)C=C[C@]4(C)C3(F)[C@@H](O)C[C@@]21C (stereo partly specified),1.82% [at 42.5 µM]
3,COC(=O)C(C)(C)C,1.76%
4,C=C[Si](OCC)(OCC)OCC,-2.23%
5,Oc1ccc(Oc2ccccc2)cc1,-2.2%
6,C=CC(O)CCCCC (stereo unspecified),-0.765%
7,O=C(OCCOCCOCCOC(=O)c1ccccc1)c1ccccc1,-2.16%
8,c1ccc(CN(Cc2ccccc2)Cc2ccccc2)cc1,-10.1%
9,CCCCCCCCCCCCSCCOCCO,-0.529% [at 42.5 µM]
10,CC(C)=CCC/C(C)=C/C=N/O,-8.06%
11,Cc1c(N=C=O)cccc1N=C=O,5.78%
12,CCC(CC)C(=O)O,1.64%
13,O=C(O)c1ccccc1-n1cc(C(=O)O)c(=O)c2cc(Nc3c(F)cc(F)cc3Cl)c(Cl)cc21,3.14%
14,Clc1cc(Cl)c2c(c1)N=C1CCCCCN1C2,-6.8% [at 42.5 µM]
15,C=C[Si]1(C)O[Si](C)(C=C)O[Si](C)(C=C)O[Si](C)(C=C)O1 (stereo unspecified),2.18%
16,CCOC(C)OCC,2.07%

# Experiment: qHTS assay to identify small molecule agonists of the sonic hedgehog signaling (Shh) pathway - cell viability counter screen (AID 1259366); also: nearly all actives have a fitted effect of over 50% in size; also: potency is read from the fitted curve at half-maximal effect
# Settings: NIH/3T3 Gli1-Luc viability, CellTiter-Fluor, 24 h; series mostly up to 92.4 µM; viability change, negative = cytotoxic: at the top concentration
# Outline: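 NIH/3T3-derived Gli1-Luc reporter cells, 2,000 per well, received compound after 4 h and were treated about 23 h at 37C. Viability measured in the same wells by CellTiter-Fluor fluorescence after 1 h.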
Structure (SMILES),"viability change, negative = cytotoxic",Potency
CC(C(=O)O)c1ccc2c(c1)Cc1cccnc1O2 (stereo unspecified),7.12% [at 42.5 µM],
Oc1ccc(CCNCCCCCCNCCc2ccccc2)cc1O,,29.8 µM (active)
CCN(CCCCOC(=O)c1ccc(OC)c(OC)c1)C(C)Cc1ccc(OC)cc1 (stereo unspecified),-19.9% [at 42.5 µM],
O=Cc1ccc(Cl)c([N+](=O)[O-])c1,,27.3 µM (active)
O=S(=O)(O)c1cc(Cl)c(Cl)cc1Cl,1.74%,
Cc1nc(C)c(C)nc1C,-3.54%,
O=C(Cl)c1cc(Cl)cc(Cl)c1,1.16%,
c1ccc(CCNc2nc(-c3ccccc3)cs2)cc1,2.87% [at 42.5 µM],
CC(C)(C)NCC(O)COc1ccc(NC(=O)NC2CCCCC2)cc1 (stereo unspecified),-21.4% [at 42.5 µM],
CC(C)(C)c1ccc(CCC=O)cc1,-7.52%,
CCOC(=O)CC(O)(CC(=O)OCC)C(=O)OCC,2.61%,
CCCC(=O)OCCC(C)C,0.0061%,
CC1=C(C)C(=O)C(CCCCC#CCCCC#CCO)=C(C)C1=O,-17.9% [at 42.5 µM],
C=CC(C)CCC=C(C)C (stereo unspecified),-2.02%,
O=C(c1ccc(Cl)cc1)c1ccc(Cl)cc1,1.13%,
COC(=O)C(C)(C)C,1.21%,
C=C[Si](OCC)(OCC)OCC,-8.38%,
Oc1ccc(Oc2ccccc2)cc1,-12.4%,
C=CC(O)CCCCC (stereo unspecified),1.46%,
O=C1c2ccccc2C(=O)C1c1ccc2ccccc2n1,-7.54% [at 42.5 µM],
c1ccc(CN(Cc2ccccc2)Cc2ccccc2)cc1,7.54%,
CCCCCCCCCCCCSCCOCCO,19% [at 42.5 µM],
CC(C)=CCC/C(C)=C/C=N/O,-0.863%,
Cc1c(N=C=O)cccc1N=C=O,0.524%,
CCC(CC)C(=O)O,1.38%,
O=C(O)c1ccccc1-n1cc(C(=O)O)c(=O)c2cc(Nc3c(F)cc(F)cc3Cl)c(Cl)cc21,10.2%,
Clc1cc(Cl)c2c(c1)N=C1CCCCCN1C2,-1.2% [at 42.5 µM],
C=C[Si]1(C)O[Si](C)(C=C)O[Si](C)(C=C)O[Si](C)(C=C)O1 (stereo unspecified),13.7%,
CCOC(C)OCC,-0.986%,

# Experiment: qHTS assay to identify small molecule antagonists of the sonic hedgehog signaling (Shh) pathway - cell viability counter screen (AID 1259367); also: nearly all actives have a fitted effect of over 55% in size; also: potency is read from the fitted curve at half-maximal effect
# Settings: NIH/3T3 Gli1-Luc viability, CellTiter-Fluor, 24 h; series mostly up to 92.4 µM; viability change, negative = cytotoxic: at the top concentration
# Outline: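 Tox21 library chemicals were tested on a Gli1-Luc NIH/3T3 clone (2,000 cells/well) stimulated by conditioned medium; viability was quantified as fluorescence from CellTiter-Fluor reagent added at 23 hr.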
Structure (SMILES),"viability change, negative = cytotoxic",Potency
CC(C(=O)O)c1ccc2c(c1)Cc1cccnc1O2 (stereo unspecified),5.99% [at 42.5 µM],
Cc1cc(SC2=C(O)C[C@@](CCc3ccc(N)cc3)(C(C)C)OC2=O)c(C(C)(C)C)cc1CO,-7.73%,
CCN(CCCCOC(=O)c1ccc(OC)c(OC)c1)C(C)Cc1ccc(OC)cc1 (stereo unspecified),-26.9% [at 42.5 µM],
O=Cc1ccc(Cl)c([N+](=O)[O-])c1,3.35%,
CC(C)CCCCCCCOC(=O)c1ccc(C(=O)OCCCCCCCC(C)C)c(C(=O)OCCCCCCCC(C)C)c1,,42.6 µM (active)
O=S(=O)(O)c1cc(Cl)c(Cl)cc1Cl,5.6%,
Cc1nc(C)c(C)nc1C,0.472%,
O=C(Cl)c1cc(Cl)cc(Cl)c1,6.37%,
c1ccc(CCNc2nc(-c3ccccc3)cs2)cc1,0.221% [at 42.5 µM],
CC(C)(C)NCC(O)COc1ccc(NC(=O)NC2CCCCC2)cc1 (stereo unspecified),-21.2% [at 42.5 µM],
CC(C)(C)c1ccc(CCC=O)cc1,0.742%,
CC(C)(Cc1c[nH]c2ccccc12)NCC(O)COc1ccccc1C#N (stereo unspecified),-17.3% [at 42.5 µM],
CCOC(=O)CC(O)(CC(=O)OCC)C(=O)OCC,-21.4%,
CCCC(=O)OCCC(C)C,3.71%,
CC1=C(C)C(=O)C(CCCCC#CCCCC#CCO)=C(C)C1=O,-18.5% [at 42.5 µM],
C[C@H](CN1CCCC1)C(=O)c1ccc(C(F)(F)F)cc1,-2.34% [at 42.5 µM],
C=CC(C)CCC=C(C)C (stereo unspecified),0.752%,

Structure (SMILES),"viability change, negative = cytotoxic",Potency
O=C(c1ccc(Cl)cc1)c1ccc(Cl)cc1,0.0809%,
CCC(=O)O[C@]1(C(=O)COC)[C@@H](C)C[C@H]2[C@@H]3CCC4=CC(=O)C=C[C@]4(C)C3(F)[C@@H](O)C[C@@]21C (stereo partly specified),-8.41% [at 42.5 µM],
COC(=O)C(C)(C)C,-2.61%,
C=C[Si](OCC)(OCC)OCC,-2.19%,
Oc1ccc(Oc2ccccc2)cc1,-14.4%,
C=CC(O)CCCCC (stereo unspecified),-0.518%,
O=C1c2ccccc2C(=O)C1c1ccc2ccccc2n1,-1.71% [at 42.5 µM],
O=C(OCCOCCOCCOC(=O)c1ccccc1)c1ccccc1,-1.93%,
c1ccc(CN(Cc2ccccc2)Cc2ccccc2)cc1,3.59%,
CCCCCCCCCCCCSCCOCCO,14.5% [at 42.5 µM],
CC(C)=CCC/C(C)=C/C=N/O,-0.807%,
Cc1c(N=C=O)cccc1N=C=O,-23.1%,
CCC(CC)C(=O)O,-1.29%,
O=C(O)c1ccccc1-n1cc(C(=O)O)c(=O)c2cc(Nc3c(F)cc(F)cc3Cl)c(Cl)cc21,3.47%,
CCCN(C1CCN(C(=O)C2CCNCC2)CC1)[C@@H]1CCc2ccc(OC)cc2C1,-5.66%,
Clc1cc(Cl)c2c(c1)N=C1CCCCCN1C2,-13% [at 42.5 µM],
CCOC(C)OCC,2.23%,
